Results on 40 compounds are retold here after PubChem BioAssay (NCI).

Compounds without any hit were thinned out: in the full panel of roughly 79,000, 15% have a hit. Values without a mark were called inactive. Calls of active or inactive are those of the source. Rule as the data show it: active = growth inhibition above about 70%; inactive = the rest.

The nature of one test: NCI Yeast Anticancer Drug Screen. Data for the sgs1 mgt1 strain (AID 161).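 Also: 0% = growth of cultures given vehicle only.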 The settings on record: S. cerevisiae sgs1 mgt1 strain, at 50.0 µM, active compounds read high. A digest of the protocol: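 Percent growth inhibition was derived by comparing compound-exposed mutant yeast with vehicle-exposed cultures. The strain carries alterations in DNA damage repair.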
In the case of `COc1ccc([N+](=O)[O-])c2c1CONC2(C)C(=O)O` (stereo not given), the growth inhibition was 8.2%.
On to `COC(=O)C(C(=O)C(=O)Nc1ccccc1C(C)=O)c1nc2ccc(Cl)cc2[nH]c1=O` (stereo not given), for which the growth inhibition is -12.3%.
`CCCCCCCCCCCCCCCCCC1(c2ccccc2)NC(=O)NC1=O` (stereo not given): the growth inhibition was 30.5%.
`CCCCCCCCCC(=O)N/N=C/c1cccnc1`: the growth inhibition was 95.9% (active).
The same measure, in the same setting: for `N#C/C(=C(/Cc1ccc(F)cc1)NP(=O)(c1ccccc1)c1ccccc1)c1ccc(F)cc1` the value was -10.4%; for `CCCCCCCCCCCCCCCCC1=C(C(=O)OC)NC(N)=NC1O` (stereo not given), -20.8%.
Same read-out and setting: for `C=CC1CNCCC1CC(=O)OCC` (stereo not given) the value was 3%; for `C#Cc1cccc(N=Cc2cc(Cl)cc(C)c2O)c1`, 36.5%; for `O=C(c1ccccc1)C1Nc2ccccc2CO1` (stereo not given), -13.5%.
On to `ClC(Cl)C1OCCOCCO1`, for which the growth inhibition is -9.9%.
As to `CCC(CC)C(=O)NCC(=O)NO`, the growth inhibition is 1%.
`OC(CNc1ccc(Cl)cc1)CN1CCOCC1` (stereo not given): the growth inhibition was 14.9%.
With `[N-]=[N+]=NC[C@H]1OCO[C@H](CN=[N+]=[N-])[C@H]2OCCOCCOc3ccccc3OCCOCCO[C@@H]21`, the growth inhibition is -11.6%.
With `CCOC(=O)C(=CNc1ccc(NC2=NCC(C)S2)cc1)C(=O)OCC` (stereo not given), the growth inhibition was -20.4%.
Consider `CC(=O)Nc1ccc(C)cc1[N+](=O)[O-]`, for which the growth inhibition was -29.2%.
Regarding `Cc1cnc2c(C)ccc([N+](=O)[O-])c2c1NCCCN(C)C`, the growth inhibition is 12.7%.
Take `CCOc1ccc2nc(C)ccc2c1`: the growth inhibition is 21.9%.
As to `O=C(Cc1nc2sc3c(c2c(=O)[nH]1)CCCC3)Nc1ccccc1`, the growth inhibition is 0.05%.
On the same count and under the same terms, for `CC(OC(C)C(N)=O)C(N)=O` (stereo not given) the value was -5.8%; for `O=[N+]([O-])c1ccccc1-c1ccccc1[N+](=O)[O-]`, 33.8%; for `C/C=C\C=N\NC(=O)C(=O)N/N=C/C=C\C`, -7.55%.
As for `CNn1c(C)n[nH]c1=O`, the growth inhibition was 10.4%.
For `Cc1ccccc1NC(=O)Cc1csc2[n+]1C(=O)/C(=C\c1ccc3c(c1)OCO3)S2`, the growth inhibition is 17.9%.
Still for that read-out and setting: the same measure for `CC(=O)CC(C)(C)S(=O)(=O)Cc1ccccc1`: 6.9%; for `CCCCOP(=O)(Cc1ccc(Cl)cc1Cl)OCCCC`: 99.5% (active).
On the same count and under the same terms, for `CCCCc1cccc2c1OCO2` the value was -7.75%; for `CCOc1ccc(/C=N/O)cc1OCC`, -10.2%; for `CCOC(=O)/C(C#N)=N\Nc1ccccc1`, -1.7%.
As to `CC(=O)NCCCCN(CCCNC(C)=O)C(=O)CNS(=O)(=O)c1cccc2c(N(C)C)cccc12`, the growth inhibition was 16.2%.
For `O=C1/C(=C/c2ccc3c(c2)OCO3)CCC1CN1CCOCC1` (stereo not given), the growth inhibition is 90.8% (active).
Take `O=C(CCCC(=O)NNC(=O)Nc1cccc(Cl)c1)NNC(=O)Nc1cccc(Cl)c1`: the growth inhibition was -10.9%.
Take `CC(=O)OCC1COC(C2CC=CCC2C)O1` (stereo not given): the growth inhibition is -8.35%.
For the compound `O=c1c2ccccc2oc2nc3ccc(Cl)cc3n12`, the growth inhibition was 0.45%.
Turning to `CCOC(=O)/C(Cl)=C1\SN(C(=O)OCC)N=C1C`, the growth inhibition was -11.4%.
As to `C=C(C)CNCCN`, the growth inhibition was 6.2%.
Still for that read-out and setting: the same measure for `COc1c2ccoc2c(S(=O)(=O)Nc2ccc(Cl)cc2)c2oc(C)cc(=O)c12`: -13.9%; for `COc1ccc2c(c1)C13CCCC(C)(C(=O)NC1)C3CC2` (stereo not given): -16.3%; for `CNc1ccccc1C`: -8.1%.
On to `NC(=O)C1CC2CC(Cl)C1C2` (stereo not given), for which the growth inhibition is -18.1%.
As to `CC(C)[N+](=C1O[B-](c2ccccc2)(c2ccccc2)O[B-]1(c1ccccc1)[C+]1CCCCC1)C(C)C` (stereo not given), the growth inhibition was 10.8%.

A short description of another test: NCI Yeast Anticancer Drug Screen. Data for the cln2 rad14 strain (AID 165).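 Also: 0% = growth equal to vehicle treated cultures.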 Conditions: S. cerevisiae cln2 rad14 strain, at 50.0 µM, active compounds read high. A digest of the protocol: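 Yeast carrying cln2 and rad14 alterations (cell cycle control and DNA damage repair) were exposed to compounds. Growth inhibition was measured against vehicle-treated controls.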
Regarding `COc1ccc([N+](=O)[O-])c2c1CONC2(C)C(=O)O` (stereo not given), the growth inhibition is -4.95%.
As to `COC(=O)C(C(=O)C(=O)Nc1ccccc1C(C)=O)c1nc2ccc(Cl)cc2[nH]c1=O` (stereo not given), the growth inhibition was -4.45%.
On to `CCCCCCCCCCCCCCCCCC1(c2ccccc2)NC(=O)NC1=O` (stereo not given), for which the growth inhibition was 12.9%.
Regarding `CCCCCCCCCC(=O)N/N=C/c1cccnc1`, the growth inhibition is 26.2%.
For `N#C/C(=C(/Cc1ccc(F)cc1)NP(=O)(c1ccccc1)c1ccccc1)c1ccc(F)cc1`, the growth inhibition was 0.8%.
With `CCCCCCCCCCCCCCCCC1=C(C(=O)OC)NC(N)=NC1O` (stereo not given), the growth inhibition was -10.1%.
Take `C=CC1CNCCC1CC(=O)OCC` (stereo not given): the growth inhibition is -12.4%.
Consider `C#Cc1cccc(N=Cc2cc(Cl)cc(C)c2O)c1`, for which the growth inhibition is 10.1%.
With `O=C(c1ccccc1)C1Nc2ccccc2CO1` (stereo not given), the growth inhibition was -23.4%.
On the same count and under the same terms, the same measure for `ClC(Cl)C1OCCOCCO1`: -57.8%; for `CCC(CC)C(=O)NCC(=O)NO`: -36%.
Consider `OC(CNc1ccc(Cl)cc1)CN1CCOCC1` (stereo not given), for which the growth inhibition was -1.05%.
For `[N-]=[N+]=NC[C@H]1OCO[C@H](CN=[N+]=[N-])[C@H]2OCCOCCOc3ccccc3OCCOCCO[C@@H]21`, the growth inhibition is -15.6%.
Take `CCOC(=O)C(=CNc1ccc(NC2=NCC(C)S2)cc1)C(=O)OCC` (stereo not given): the growth inhibition was -7.9%.
Still for that read-out and setting: the same measure for `CC(=O)Nc1ccc(C)cc1[N+](=O)[O-]`: -29.9%.
For the compound `Cc1cnc2c(C)ccc([N+](=O)[O-])c2c1NCCCN(C)C`, the growth inhibition is 2.45%.
Regarding `CCOc1ccc2nc(C)ccc2c1`, the growth inhibition was 9.85%.
Turning to `O=C(Cc1nc2sc3c(c2c(=O)[nH]1)CCCC3)Nc1ccccc1`, the growth inhibition was 5.9%.
`CC(OC(C)C(N)=O)C(N)=O` (stereo not given): the growth inhibition is -3.05%.
Turning to `O=[N+]([O-])c1ccccc1-c1ccccc1[N+](=O)[O-]`, the growth inhibition is 10%.
Regarding `C/C=C\C=N\NC(=O)C(=O)N/N=C/C=C\C`, the growth inhibition was -56.5%.
With `CNn1c(C)n[nH]c1=O`, the growth inhibition is 20.6%.
Take `Cc1ccccc1NC(=O)Cc1csc2[n+]1C(=O)/C(=C\c1ccc3c(c1)OCO3)S2`: the growth inhibition was 3%.
Turning to `CC(=O)CC(C)(C)S(=O)(=O)Cc1ccccc1`, the growth inhibition is -5.85%.
For `CCCCOP(=O)(Cc1ccc(Cl)cc1Cl)OCCCC`, the growth inhibition was 99% (active).
Regarding `CCCCc1cccc2c1OCO2`, the growth inhibition was -9.75%.
`CCOc1ccc(/C=N/O)cc1OCC`: the growth inhibition is -25.6%.
With `CCOC(=O)/C(C#N)=N\Nc1ccccc1`, the growth inhibition was -25.3%.
The same measure, in the same setting: for `CC(=O)NCCCCN(CCCNC(C)=O)C(=O)CNS(=O)(=O)c1cccc2c(N(C)C)cccc12` the value was 2%; for `O=C1/C(=C/c2ccc3c(c2)OCO3)CCC1CN1CCOCC1` (stereo not given), 92.7% (active).
For the compound `O=C(CCCC(=O)NNC(=O)Nc1cccc(Cl)c1)NNC(=O)Nc1cccc(Cl)c1`, the growth inhibition is -12.9%.
In the case of `CC(=O)OCC1COC(C2CC=CCC2C)O1` (stereo not given), the growth inhibition is 4.05%.
For the compound `O=c1c2ccccc2oc2nc3ccc(Cl)cc3n12`, the growth inhibition was -30.9%.
For `CCOC(=O)/C(Cl)=C1\SN(C(=O)OCC)N=C1C`, the growth inhibition is 54.7%.
On to `C=C(C)CNCCN`, for which the growth inhibition was -0.6%.
For the compound `COc1c2ccoc2c(S(=O)(=O)Nc2ccc(Cl)cc2)c2oc(C)cc(=O)c12`, the growth inhibition is -8.15%.
Regarding `COc1ccc2c(c1)C13CCCC(C)(C(=O)NC1)C3CC2` (stereo not given), the growth inhibition is 9%.
For `CNc1ccccc1C`, the growth inhibition is -82.1%.
In the case of `NC(=O)C1CC2CC(Cl)C1C2` (stereo not given), the growth inhibition is -45%.
With `CC(C)[N+](=C1O[B-](c2ccccc2)(c2ccccc2)O[B-]1(c1ccccc1)[C+]1CCCCC1)C(C)C` (stereo not given), the growth inhibition was 19.8%.
